Experimental findings from PubChem BioAssay (NCATS) are described below.

Each structure is given as a SMILES string. Results filed as inconclusive are left out. A call without a number means that no potency is given here. The source made the active and inactive calls. Calls come from the whole dose curve; as a rule, active = well fitted cell-killing curve with a large enough effect; inconclusive = small, poorly fitted or top-dose-only effect; inactive = no such curve, though single readings can be large or run the other way.
Potency is the fitted concentration of half-maximal effect.

The nature of the test: qHTS of pediatric cancer cell lines to identify multiple opportunities for drug repurposing: Primary screen for Saos-2 cells (AID 1347097). Note: nearly all actives have a fitted effect of over 40% in size. The settings on record: Saos-2 viability, CellTiter-Glo ATP luminescence, 48 h; series mostly up to 46 µM. The source says: Drug repurposing or repositioning has been offered as a strategy for drug development in oncology programs. This approach has special potential for childhood cancers and other rare or orphan diseases, where the expected return on new drug development has been a disincentive to pharmaceuticals. […] In this project we exploit the poly-pharmacology of drugs to discover new indications via phenotypic screening of a panel of 19 well-characterized cell lines derived from solid tumors seen in children and adolescents. The goal is to identify approved drugs with previously unrecognized anticancer properties that has the potential to reveal new mechanisms and biological processes involved in carcinogenesis or drug resistance. We employed a titration-based paradigm (quantitative high-throughput screening or qHTS), where all compounds were tested at multiple concentrations for their effect on cell viability. Concentration-response curves (CRCs) were derived directly from the primary screen, and both potency and efficacy values were used to identify compounds with robust bioactivity profiles. We screened the NIH Chemical Genomics Center (NCGC) Pharmaceutical Collection (NPC) and Mechanism Interrogation Plate (MIPE) small molecule collections of approved and investigational compounds against these cell lines; and measured metabolically active cells after 48 hours of compound treatment as a proxy for cell viability. […] Assay Submitter: Nathalia J. Martinez, National Center for Advancing Translational Sciences, National Institutes of Health, Rockville, MD, USA; email: natalia.martinez@nih.gov Shen, M et al. Quantitative high-throughput phenotypic screening of pediatric cancer cell lines identifies multiple opportunities for drug repurposing. Oncotarget 2017 Dec 19;9(4):4758-4772. PMID 29435139.
The cells were obtained from University of North Carolina (UNC), Pediatric Preclinical Testing Program (PPT), and Coriell Institute (CI). qHTS cell viability assay: Cells were assayed in growth media at a density of 500-1,000 cells/well. Five microliters of cells were dispensed into 1,536-well, white, solid-bottom, TC-treated plates (Greiner Bio One) using a multidrop dispenser and incubated at 37 degrees C, 5% CO2, under a humidified atmosphere for 5 hours. Twenty-three nanoliters of compounds and controls (neutral control DMSO or positive control bortezomib at final concentration of 2.3 µM) were subsequently transferred by Kalypsys pintool. For primary screens, the MIPE collection was tested at 11-point dilutions (final concentrations range from 0.78 nM to 46 µM) and the NPC collection at 8-point dilutions (final concentrations range from 0.59 nM to 46 µM). Compounds tested in follow-up screens were assayed at 11-point dilutions. Cells were incubated for 48 hours, followed by addition of 3 µL of CellTiter-Glo (Promega). After a 15 min incubation at room temperature, samples were analyzed for luminescence intensity using a ViewLux High-throughput CCD imager equipped with clear filters.
Background: qHTS replaces the single test concentration by a dilution series.
On to `O=c1[nH]oc2c1CCNC2`, for which the Potency entry is “inactive”.
As for `C=CCC1(C(C)CC)C(=O)NC(=O)NC1=O` (stereo not given), the entry is “inactive”; as for `O=C(O)CCCc1ccc(N(CCCl)CCCl)cc1`, “inactive”.
As for `C=CCC1([C@H](C)CCC)C(=O)NC(=O)NC1=O`, the entry is “inactive”; as for `COC(=O)C(Cl)C(=O)OC`, “inactive”; as for `CC(C(=O)c1ccccc1)N(C)C` (stereo not given), “inactive”.
The value for `O=C(N/N=C/c1ccc([N+](=O)[O-])o1)c1cc([N+](=O)[O-])cc([N+](=O)[O-])c1O` was “inactive”.
Take `COc1ccc2c3c1O[C@H]1[C@H](O)CC[C@H]4[C@@H](C2)N(C)CC[C@@]341`: the Potency entry was “inactive”.
Turning to `ClCCN1CCCC1`, the Potency entry was “inactive”.
The value for `C[N+]1(CCF)[C@@H]2CC[C@H]1CC(OC(=O)C(O)(c1ccccc1)c1ccccc1)C2` (stereo not given in full) was “inactive”; that for `CCOP(=S)(OCC)Oc1ccc2c(C)c(Cl)c(=O)oc2c1` was “inactive”.
Take `C[C@]12CCC(=O)C=C1CC[C@@H]1[C@H]3CC[C@](C)(O)[C@@]3(C)CC[C@@H]12`: the Potency is 27.5 µM (active).
With `CN1CC[C@]23c4c5ccc(O)c4O[C@H]2[C@@H](O)CC[C@H]3[C@H]1C5`, the Potency entry was “inactive”.
The value for `Nc1ccc([As](=O)(O)O)cc1` was “inactive”; that for `c1ccc(N2CCNCC2)cc1` was “inactive”; that for `COc1cc(CC(C)N)cc(OC)c1OC` (stereo not given) was “inactive”.
The value for `CN1C(=O)NC(=O)C(C)(C2=CCCCC2)C1=O` (stereo not given) was “inactive”; that for `CC(C)(C)NCC(O)c1cc(Cl)c(N)c(C(F)(F)F)c1` (stereo not given) was “inactive”.
Consider `CC(C)NC(C)C`, for which the Potency result was “inactive”.
With `C[C@H]1[C@@H]2Cc3ccc(O)cc3[C@@]1(C)CCN2C`, the Potency entry was “inactive”.
For `COc1cc(OC)c(OC)cc1C=O`, the Potency result was “inactive”.
The value for `Cc1ncsc1CCCl` was “inactive”.
As to `CCN[C@@H](C)Cc1cccc(C(F)(F)F)c1`, the Potency result was “inactive”.
Consider `COc1cccc([C@@]2(O)CCCC[C@@H]2CN(C)C)c1`, for which the Potency result was “inactive”.
As for `CN1CCC(O)(c2ccc(F)cc2)C(C(=O)c2ccc(F)cc2)C1` (stereo not given), the entry is “inactive”; as for `NCCc1ccc(O)cc1`, “inactive”; as for `COC(=O)[C@@H](N)CCCN/C(N)=N/[N+](=O)[O-]`, “inactive”.
As for `CCN[C@@H](C)Cc1ccccc1`, the entry is “inactive”; as for `CC(C)c1c(CN(C)C(C)Cc2ccccc2)n(C)n(-c2ccccc2)c1=O` (stereo not given), “inactive”; as for `CNCC(=O)c1ccc(O)c(O)c1`, “inactive”.
The value for `CN(C)CCc1c[nH]c2cccc(OP(=O)(O)O)c12` was “inactive”; that for `C=C(C)[C@H]1CN[C@H](C(=O)O)[C@H]1CC(=O)O` was “inactive”.
In the case of `NNc1ccccc1`, the Potency result was “inactive”.
On to `C=CCN1C[C@H](C)N([C@H](c2ccc(C(=O)N(CC)CC)cc2)c2cccc(OC)c2)C[C@H]1C`, for which the Potency result is “inactive”.
The value for `CC[N+]1(CC)CCC(OC(=O)C(O)(c2ccccc2)c2ccccc2)C1` (stereo not given) was “inactive”; that for `COP(=S)(OC)Oc1ccc(S(=O)(=O)N(C)C)cc1` was “inactive”; that for `O=C1OC(CCN2CCCCC2)OC1(c1ccccc1)c1ccccc1` (stereo not given) was “inactive”.
As for `CCCOC(=O)c1cncn1C(C)c1ccccc1` (stereo not given), the entry is “inactive”; as for `[N-]=[N+]=CC(=O)OC[C@H](N)C(=O)O`, “inactive”; as for `CCCN(CCC)C(=O)Cc1c(-c2ccc(Cl)cc2)nc2ccc(Cl)cn12`, “inactive”.
